Our source for the inhibition values is PubChem BioAssay AID1986 (Sanford-Burnham Center for Chemical Genomics, 2009).

This assay in a line: inhibitors of HIV fusion peptide binding, primary screen, biochemical, uHTS, fluorescence dequenching (AID 1986). Particulars: cell-free peptide binding, 30 min, stronger effect = higher value.
Where [1] appears, read: measured here: repeat confirmation average inhibition, at 18.6 µM.

About 890 (0.31%) of roughly 290,000 compounds were called active. Cut-off read from the data, not from the text of the source: active = inhibition mostly above about 52% (no sharp cut-off); inactive = mostly below about 76%. The full list was thinned out, with actives kept by preference.

In general, inhibition refers to the change of the read-out against control, counted positive when it falls. With `N#C/C(=C/c1ccc(N2CCCCC2)o1)C(=O)Nc1ccc2ccccc2c1`, where the note is “at 20 µM”, the inhibition is 153% (inactive). With `COc1cc(/C=N/NC(=O)c2cccc(S(=O)(=O)N3CCOCC3)c2)cc(OC)c1O`, under “at 20 µM”, the inhibition is -3.4% (inactive).

As to `COc1cc(/C=C2\SC(=Nc3ccc(N4CCOCC4)cc3)N(C)C2=O)ccc1OC(C)C(=O)O` (centres undefined), the inhibition (at 20 µM) is 0.3% (inactive). Take `O=[N+]([O-])c1sccc1CS(=O)(=O)c1ccccc1`: the inhibition (at 20 µM) was -1.5% (inactive). As to `O=C(Cn1cnc2c(nnn2Cc2ccc(F)cc2)c1=O)Nc1cccc(F)c1`, under “at 20 µM”, the inhibition is 3.6% (inactive). Same read-out and setting: under `O=c1c2c([nH]n1-c1ccccc1)CCSC2` stands 3.5% (inactive); under `O=C(Nc1sc2c(c1C(=O)O)CCCC2)C(=O)N1CCOCC1`, 2.6% (inactive); under `Oc1c(Cl)cc(Cl)cc1C=Nc1ccc(N2CCOCC2)cc1`, 1.6% (inactive). Still for that read-out and setting: for `CCN1CCc2c(sc(NC(=O)C3COc4ccccc4O3)c2C(N)=O)C1` (centres undefined) the value was -0.3% (inactive).

`CCN(CC)c1ccc(/C=C(\C#N)c2nc(-c3cccs3)c(NC(C)=O)s2)cc1`: the inhibition (at 20 µM) is 122% (active). As for `O=C1CC(NNC(=O)c2ccccc2)C(=O)N1` (centres undefined), the inhibition (at 20 µM) was -0.3% (inactive).

Turning to `COC(=O)c1nnn(-c2ccccc2)c1N`, the inhibition (at 20 µM) is -4.4% (inactive). The same measure, in the same setting: for `O=C(N/N=C/c1cc([N+](=O)[O-])cc([N+](=O)[O-])c1O)/C(=C\c1cccs1)NC(=O)c1ccccc1` the value was 65% (active); for `O=C(CSC1=NCCS1)N1CCCC1`, 4.9% (inactive). The same measure, in the same setting: under `CCCOc1ccc(-c2nn(-c3ccccc3)cc2/C=C2\SC(=S)N(C3CCS(=O)(=O)C3)C2=O)cc1` (centres undefined) stands -1.7% (inactive). On the same count and under the same terms, under `Cc1nc(Oc2cccc(Cl)c2)c2oc3ccccc3c2n1` stands -0.8% (inactive). Consider `Cn1cc(CN2CCN(CC(C)(C)C)C(CCO)C2)c2ccccc21` (centres undefined), for which the inhibition (at 20 µM) was 2.5% (inactive). In the case of `COc1ccc(-c2nn(-c3ccccc3)cc2/C=C2/SC(=S)N(CCC(=O)O)C2=O)cc1`, under “at 20 µM”, the inhibition was -0.4% (inactive). Take `O=C(O)c1cccc(NC(=S)N/N=C/c2ccccc2OCc2ccc(Br)cc2)c1`: where the note is “at 20 µM”, the inhibition was 65.6% (active).

Turning to `O=C(O)CC(c1cccc(C(F)(F)F)c1)N1CCS(=O)(=O)CC1` (centres undefined), the inhibition (at 20 µM) was 0.6% (inactive). As for `O=C(CN1c2ccccc2Sc2ccccc21)N/N=C/c1ccc(Cl)cc1`, where the note is “at 20 µM”, the inhibition was -1% (inactive). `CCOC(=O)c1ccccc1N1C(=O)C2Sc3[nH]c(=O)sc3C(/C=C/c3ccccc3)C2C1=O` (centres undefined): the inhibition (at 20 µM) is 31.6% (inactive). Still for that read-out and setting: for `O=C(Nc1nnc(-c2ccco2)s1)C1CCCCC1` the value was 2.3% (inactive); for `N#CC(C#N)=Cc1ccc(OCC(=O)N2CCOCC2)cc1`, 0.6% (inactive). Same read-out and setting: for `O=C(O)CN1C(=O)/C(=C\C(Br)=C\c2ccccc2)SC1=S` the value was 62.6% (active). Same read-out and setting: under `N#Cc1c(N)sc2c1CCCCCC2` stands -2% (inactive); under `COc1ccccc1NS(=O)(=O)c1ccc(NN=C2CCCCC2)c([N+](=O)[O-])c1`, -1.4% (inactive); under `Cc1onc(-c2ccccc2)c1-c1csc(N/N=C/c2ccccc2)n1`, -1.5% (inactive). In the case of `COC(=O)c1ccc(COc2ccc(/C=C(\C#N)c3nc4ccccc4[nH]3)cc2OC)o1`, the inhibition (at 20 µM) is 4.4% (inactive). The same measure, in the same setting: for `O=c1c2ccccc2nc(/C=C/c2c[nH]c3ccccc23)n1CCO` the value was 5.3% (inactive). The same measure, in the same setting: under `COC(=O)c1cc(N2CCNCC2)nc2ccccc12` stands 6.8% (inactive); under `O=C(O)COc1ccccc1C(Nc1cccnc1)c1cc(Cl)c2cccnc2c1O` (centres undefined), 77.6% (active); under `COC(=O)c1sc2ncn(N)c(=O)c2c1C`, -0.5% (inactive). The same measure, in the same setting: for `Cc1ccc(CN(C(=O)Cn2nnc3ccccc32)C(C(=O)NCc2ccco2)c2ccc(C)o2)cc1` (centres undefined) the value was 0.4% (inactive). For `N#C/C(=C/c1ccc(N2CCOCC2)o1)C(=O)Nc1ccccc1`, the inhibition (at 20 µM) is 147% (inactive). Regarding `Nc1ccc2nc3c(=O)n(C4CCCCC4)c(=O)[nH]c3nc2c1`, under “at 20 µM”, the inhibition is 146% (inactive). As to `Cc1cc(/C=C2\SC(=S)N(Cc3ccco3)C2=O)c(C)n1-c1cccnc1`, the inhibition is 53.6% (active) (at 20 µM) and 94.4% under setting [1].

For the compound `Cc1cccc(C2=N/C(=C\c3cccs3)C(=O)O2)c1`, under “at 20 µM”, the inhibition is 4.7% (inactive). As for `Oc1ccc(N=C/C=C/c2ccc(Br)cc2)cc1-c1nc2ccccc2s1`, the inhibition (at 20 µM) is 64.1% (active). Turning to `CCOC(=O)CCSc1nc(C)cc(C(F)(F)F)c1C#N`, the inhibition is 82% (active) (at 20 µM) and 50.9% under setting [1]. Regarding `CCOc1cc(NC(=S)NCCCN2CCOCC2)c(OCC)cc1NC(=O)c1cccs1`, the inhibition (at 20 µM) was -2.2% (inactive). On to `Cc1ccc(C)n1C(Cc1ccccc1)C(=O)O` (centres undefined), for which, for the setting “at 20 µM”, the inhibition was 67.3% (active). Still for that read-out and setting: for `CCOC(=O)Cn1c(=O)n(Cc2ccc(C)cc2)c(=O)c2cccnc21` the value was 1.3% (inactive); for `COC(=O)c1cc2c(C)c(C)c3ccccn3c-2c1C(=O)OC`, -1.6% (inactive); for `CC1=NN(c2ccc(C)cc2C)C(=O)C1C(c1ccccc1O)C1C(=O)N(c2ccc(C)cc2C)N=C1C` (centres undefined), 3.7% (inactive).

For the compound `COCCn1c(SCC(=O)N2CCCc3ccccc32)nnc1-c1ccoc1C`, the inhibition (at 20 µM) is -1.1% (inactive). On the same count and under the same terms, for `COc1ccccc1OCCNC(=O)C1CCCCC1` the value was -0.2% (inactive); for `O=C(NC(c1ccccc1)c1cc(Cl)c2cccnc2c1O)c1cccnc1` (centres undefined), 0.8% (inactive).

Regarding `Cc1ccccc1N=Nc1ccc(O)c2ncccc12`, the inhibition (at 20 µM) is -1.3% (inactive). For `CC(C(=O)Nc1ccc(O)cc1C(=O)O)N1C(=O)/C(=C\c2cccs2)SC1=S` (centres undefined), the inhibition was 50.1% (inactive) (at 20 µM) and 46.3% under setting [1].

On to `O=S(=O)(c1ccccc1)N1CCC(Oc2ccc(-n3cnnn3)cc2)CC1`, for which the inhibition (at 20 µM) is 0.5% (inactive). Still for that read-out and setting: under `COc1cc2[nH]c(=S)nc(NCCCOC(C)C)c2cc1OC` stands -2.4% (inactive); under `CC(Sc1ccccc1)C(=O)NCCc1ccccc1` (centres undefined), 0.1% (inactive); under `Nc1ccc2c3c(cccc13)C(=O)N(c1ccccc1)C2=O`, 142% (inactive). On to `CC(=O)Nc1sc(/C(C#N)=C\c2cccc(Cl)c2)nc1-c1ccc(C)cc1`, for which the inhibition by setting is: (at 20 µM) 61.1% (active); under setting [1], 75.8%.
